Data taken from PubChem BioAssay (NCATS).
Several values for one entry are separate records, joined by “and”; a condition that tells them apart may be missing. Identical values can stand only once. Records with an inconclusive call do not appear. A call without a number means that no potency is given here. Activity calls are given as the source filed them. Calls come from the whole dose curve; as a rule, active = well fitted inhibition curve with a large enough effect; inconclusive = small, poorly fitted or top-dose-only effect; inactive = flat fitted curve, though single readings scatter.

Test: Primary qHTS for inhibitors of nuclear receptor binding SET domain protein 2 (NSD2) in an isogenic RCH-ACV NSD2 p.E1099K mutant (9B) (AID 1645876); note: nearly all actives have a fitted effect of over 70% in size
Details: RCH-ACV (leukaemia line) NSD2 E1099K (9B) viability, CellTiter-Glo, 72 h; series mostly up to 44.9 µM
Potency is the fitted concentration of half-maximal effect.

Row | Compound | Potency
1 | COc1nc(N)nc2c1ncn2[C@@H]1O[C@H](CO)[C@@H](O)[C@@H]1O | 5.31 µM (active)
2 | CC(=O)CC(c1ccccc1)c1c(O)c2ccccc2oc1=O (stereo not drawn) | inactive
3 | CNC(=O)c1cc(Oc2ccc(NC(=O)Nc3ccc(Cl)c(C(F)(F)F)c3)cc2)ccn1 | 9.34 µM (active) and 21.1 µM (active) and 5.15 µM (active)
4 | CN(CCOc1ccc(CC2SC(=O)NC2=O)cc1)c1ccccn1 (stereo not drawn) | inactive
5 | COc1ccc(C(=O)CC(=O)c2ccc(C(C)(C)C)cc2)cc1 | inactive
6 | CO[C@@H]1[C@@H](OC(N)=O)[C@@H](O)[C@H](Oc2ccc3c(O)c(NC(=O)c4ccc(O)c(CC=C(C)C)c4)c(=O)oc3c2C)OC1(C)C | inactive
7 | Oc1c(Cl)cc(Cl)c2cccnc12 | 3.76 µM (active)
8 | C[C@]12C=CC(=O)C=C1CC[C@@H]1[C@@H]2C(=O)C[C@@]2(C)[C@H]1CC[C@]2(O)C(=O)CO | inactive
9 | CC(C)C[C@H](NC(=O)[C@H](CCc1ccccc1)NC(=O)CN1CCOCC1)C(=O)N[C@@H](Cc1ccccc1)C(=O)N[C@@H](CC(C)C)C(=O)[C@@]1(C)CO1 | 7.5 nM (active) and 10.5 nM (active)
10 | CCC(=O)O[C@]1(C(=O)CCl)[C@@H](C)C[C@H]2[C@@H]3CCC4=CC(=O)C=C[C@]4(C)[C@@]3(F)[C@@H](O)C[C@@]21C | 23.5 µM (active)
11 | Cn1c(=O)c2c(ncn2CC(O)CO)n(C)c1=O (stereo not drawn) | inactive
12 | COc1ncnc(NS(=O)(=O)c2ccc(N)cc2)c1OC | inactive
13 | CCOc1cc(N)c(Cl)cc1C(=O)NCC1CN(Cc2ccc(F)cc2)CCO1 (stereo not drawn) | 21.1 µM (active)
14 | C[C@@H]1CN(c2c(F)c(N)c3c(=O)c(C(=O)O)cn(C4CC4)c3c2F)C[C@H](C)N1 | inactive
15 | O=S(=O)(c1cccc2cnccc12)N1CCCNCC1 | inactive
16 | CCN[C@H]1C[C@H](C)S(=O)(=O)c2sc(S(N)(=O)=O)cc21 | inactive
17 | OC(Cn1cncn1)(Cn1cncn1)c1ccc(F)cc1F | inactive

Row | Compound | Potency
18 | Cc1ncc([N+](=O)[O-])n1CCO | inactive
19 | CCN(C)C(=O)Oc1cccc([C@H](C)N(C)C)c1 | inactive
20 | NS(=O)(=O)c1cc2c(cc1Cl)NC(C(Cl)Cl)NS2(=O)=O (stereo not drawn) | inactive
21 | CCCc1cc(C(N)=S)ccn1 | inactive
22 | CC1(C)[C@H](C(=O)O)N2C(=O)C[C@H]2S1(=O)=O | inactive
23 | CCCN[C@H]1CCc2nc(N)sc2C1 | inactive
24 | CC(N)C12CC3CC(CC(C3)C1)C2 (stereo not drawn) | inactive
25 | CCCCCCNC(=O)n1cc(F)c(=O)[nH]c1=O | 8.41 µM (active) and 10.5 µM (active)
26 | CNC1CCCN(c2c(F)cc3c(=O)c(C(=O)O)cn(C4CC4)c3c2OC)C1 (stereo not drawn) | inactive
27 | CCOC(=O)[C@H](CCc1ccccc1)N[C@H]1CS[C@H](c2cccs2)CN(CC(=O)O)C1=O | inactive
28 | C[C@@H](NCCCc1cccc(C(F)(F)F)c1)c1cccc2ccccc12 | 13.3 µM (active) and 18.6 µM (active)
29 | COc1ccc(-c2ccc3cc(C(=O)O)ccc3c2)cc1C12CC3CC(CC(C3)C1)C2 | inactive
30 | COc1cc(NS(=O)(=O)c2ccc(N)cc2)nc(OC)n1 | inactive
31 | N=C(N)c1ccc(OCCCCCOc2ccc(C(=N)N)cc2)cc1 | 4.73 µM (active) and 3.72 µM (active)
32 | CN(C)c1ccc(C(=C2C=CC(=[N+](C)C)C=C2)c2ccc(N(C)C)cc2)cc1 | 33.5 nM (active) and 296 nM (active)
33 | NC(=O)c1cccnc1 | inactive
